Measurements reported in the supplement of paper PMC10849652.
Of roughly 8,800 targets only a part is listed; those with a hit were picked by preference. About 0.5% of all pairs of compound and target were hits.

Legend:
Experiment in all cases: log2 fold change, soluble protein after heating vs DMSO (PISA); higher = thermal stabilisation; K562 lysate, 10 uM; active = over 0.2 and 3.5 SD of the protein, either way, in both replicates (recomputed)
[1] = compound: C#Cc1cccc(Nc2ncnc3cc(OCCOC)c(OCCOC)cc23)c1 [erlotinib]
Summary of the method: (§1)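 Values give the log-two fold change in thermal stability against solvent controls, from duplicates. Crude K562 extract at 1 mg/mL protein, made by dounce homogenisation in PBS pH 7.4 with 1 mM MgCl2, was treated with 10 μM compound for 30 min. After 3 min heating across 48°C-58°C, aliquots were pooled, adjusted to 0.5% NP-40 at 4°C and centrifuged at 21,000xg for 90 min. The supernatant was measured by TMTpro 16plex LC-MS/MS with channel sums equalised.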

[2] = compound: C/C(=N\NC(=O)C1=CC(=CC=C1)S(=O)(=O)N2CCOCC2)/C3=C(C=CC(=C3)Cl)O
Summary of the method: as §1

[3] = compound: C1=CC(=CC=C1C2=NC3=C(N2)C=C(C=C3)C(=O)N)OC4=CC=C(C=C4)Cl
Summary of the method: as §1

[4] = compound: C1=CC2=C(C=CC(=C2)/C=C\3/C(=O)NC(=NCC4=CC=CS4)S3)N=C1
Summary of the method: as §1

[5] = compound: C1=CC2=NC=CN=C2C=C1/C=C/3\C(=O)NC(=O)S3
Summary of the method: as §1

[6] = compound: C1=CC=C(C=C1)C2=NC(=C(N2)C3=CC=NC=C3)C4=CC(=C(C=C4)Cl)O
Summary of the method: as §1

[7] = compound: C1=CC=C2C(=C1)C3=NNC4=CC=CC(=C43)C2=O
Summary of the method: as §1

[8] = compound: C1CCN(C1)C(=O)NC2=CC=CC(=C2)NC3=NC=C(C(=N3)NCCC4=CN=CN4)Br
Summary of the method: as §1

[9] = compound: C1CN(CCC1(CC2=CC=C(C=C2)Cl)N)C3=NC=NC4=C3C=CN4
Summary of the method: as §1

[10] = compound: C1COCCN1CCN2C3=CC=CC=C3N=C2NC(=O)C4=CC(=CC=C4)[N+](=O)[O-] [IRAK-1-4 Inhibitor I]
Summary of the method: as §1

[11] = compound: C=CC(=O)N1CCC[C@@H](n2nc(-c3ccc(Oc4ccccc4)cc3)c3c(N)ncnc32)C1 [ibrutinib]
Summary of the method: as §1

[12] = compound: CC(=O)c1cnc2ccc(-c3cc(Cl)c(O)c(Cl)c3)nc2c1N[C@H]1CC[C@H](CN(C)C)CC1
Summary of the method: as §1

[13] = compound: CC(C)(C)Cn1c(N)nc2ccc(-c3[nH]c(C(C)(C)C)nc3-c3ccc(F)cc3)nc21 [ralimetinib]
Summary of the method: as §1

[14] = compound: CC(C)(O)CC(=O)NCCn1ccc2ncnc(Nc3ccc(Oc4cccc(C(F)(F)F)c4)c(Cl)c3)c21
Summary of the method: as §1

[15] = compound: CC(C)C1=C2N=C(C=C(N2N=C1)NCC3=CC=CC=C3)NCCCCCCN
Summary of the method: as §1

[16] = compound: CC1=C(C(CC(=O)N1)C2=CC=C(C=C2)C(F)(F)F)C(=O)NC3=C(C=C4C(=C3)C=NN4)F
Summary of the method: as §1

[17] = compound: CC1=C(C2=C(C=C1)C(=O)C3=CC=CC=C3N2CCCN)C
Summary of the method: as §1

[18] = compound: CC1=C(C=C(C=C1)NC(=O)C2=CC(=CC=C2)C(C)(C)C#N)NC3=CC4=C(C=C3)N=CN(C4=O)C
Summary of the method: as §1

[19] = compound: CC1=C(C=C(C=C1)NC(=O)C2=CC(=CC=C2)N(C)C)NC(=O)C3=CC=C(C=C3)O
Summary of the method: as §1

[20] = compound: CC1=CC=C(C=C1)SC2=C3C=C(SC3=CN=C2)C(=O)N
Summary of the method: as §1

Measured: log2 fold change

DLGAP5 (UniProt Q15398)
inactive: [1] -0.015 | [2] 0.023 | [3] -0.006 | [4] -0.024 | [5] -0.02 | [6] 0.026 | [7] -0.021 | [8] -0.013 | [9] -0.013 | [10] -0.009 | [11] 0.004 | [12] 0.02 | [13] -0.018 | [14] 0.005 | [15] -0.036 | [16] -0.009 | [17] -0.007 | [18] -0.012 | [19] 0.016 | [20] -0.003

CWC22 (UniProt Q9HCG8)
inactive: [1] 0.058 | [2] 0.006 | [3] -0.046 | [4] -0.009 | [5] -0.032 | [6] -0.025 | [7] -0.092 | [8] -0.014 | [9] -0.006 | [10] -0.017 | [11] 0.027 | [12] -0.007 | [13] 0.007 | [14] -0.002 | [15] -0.005 | [16] 0.06 | [17] 0 | [18] -0.002 | [19] 0.028 | [20] -0.009

DOCK10 (UniProt Q96BY6)
UniProt Q96BY6, sequence (Q96BY6 whole entry, looked up): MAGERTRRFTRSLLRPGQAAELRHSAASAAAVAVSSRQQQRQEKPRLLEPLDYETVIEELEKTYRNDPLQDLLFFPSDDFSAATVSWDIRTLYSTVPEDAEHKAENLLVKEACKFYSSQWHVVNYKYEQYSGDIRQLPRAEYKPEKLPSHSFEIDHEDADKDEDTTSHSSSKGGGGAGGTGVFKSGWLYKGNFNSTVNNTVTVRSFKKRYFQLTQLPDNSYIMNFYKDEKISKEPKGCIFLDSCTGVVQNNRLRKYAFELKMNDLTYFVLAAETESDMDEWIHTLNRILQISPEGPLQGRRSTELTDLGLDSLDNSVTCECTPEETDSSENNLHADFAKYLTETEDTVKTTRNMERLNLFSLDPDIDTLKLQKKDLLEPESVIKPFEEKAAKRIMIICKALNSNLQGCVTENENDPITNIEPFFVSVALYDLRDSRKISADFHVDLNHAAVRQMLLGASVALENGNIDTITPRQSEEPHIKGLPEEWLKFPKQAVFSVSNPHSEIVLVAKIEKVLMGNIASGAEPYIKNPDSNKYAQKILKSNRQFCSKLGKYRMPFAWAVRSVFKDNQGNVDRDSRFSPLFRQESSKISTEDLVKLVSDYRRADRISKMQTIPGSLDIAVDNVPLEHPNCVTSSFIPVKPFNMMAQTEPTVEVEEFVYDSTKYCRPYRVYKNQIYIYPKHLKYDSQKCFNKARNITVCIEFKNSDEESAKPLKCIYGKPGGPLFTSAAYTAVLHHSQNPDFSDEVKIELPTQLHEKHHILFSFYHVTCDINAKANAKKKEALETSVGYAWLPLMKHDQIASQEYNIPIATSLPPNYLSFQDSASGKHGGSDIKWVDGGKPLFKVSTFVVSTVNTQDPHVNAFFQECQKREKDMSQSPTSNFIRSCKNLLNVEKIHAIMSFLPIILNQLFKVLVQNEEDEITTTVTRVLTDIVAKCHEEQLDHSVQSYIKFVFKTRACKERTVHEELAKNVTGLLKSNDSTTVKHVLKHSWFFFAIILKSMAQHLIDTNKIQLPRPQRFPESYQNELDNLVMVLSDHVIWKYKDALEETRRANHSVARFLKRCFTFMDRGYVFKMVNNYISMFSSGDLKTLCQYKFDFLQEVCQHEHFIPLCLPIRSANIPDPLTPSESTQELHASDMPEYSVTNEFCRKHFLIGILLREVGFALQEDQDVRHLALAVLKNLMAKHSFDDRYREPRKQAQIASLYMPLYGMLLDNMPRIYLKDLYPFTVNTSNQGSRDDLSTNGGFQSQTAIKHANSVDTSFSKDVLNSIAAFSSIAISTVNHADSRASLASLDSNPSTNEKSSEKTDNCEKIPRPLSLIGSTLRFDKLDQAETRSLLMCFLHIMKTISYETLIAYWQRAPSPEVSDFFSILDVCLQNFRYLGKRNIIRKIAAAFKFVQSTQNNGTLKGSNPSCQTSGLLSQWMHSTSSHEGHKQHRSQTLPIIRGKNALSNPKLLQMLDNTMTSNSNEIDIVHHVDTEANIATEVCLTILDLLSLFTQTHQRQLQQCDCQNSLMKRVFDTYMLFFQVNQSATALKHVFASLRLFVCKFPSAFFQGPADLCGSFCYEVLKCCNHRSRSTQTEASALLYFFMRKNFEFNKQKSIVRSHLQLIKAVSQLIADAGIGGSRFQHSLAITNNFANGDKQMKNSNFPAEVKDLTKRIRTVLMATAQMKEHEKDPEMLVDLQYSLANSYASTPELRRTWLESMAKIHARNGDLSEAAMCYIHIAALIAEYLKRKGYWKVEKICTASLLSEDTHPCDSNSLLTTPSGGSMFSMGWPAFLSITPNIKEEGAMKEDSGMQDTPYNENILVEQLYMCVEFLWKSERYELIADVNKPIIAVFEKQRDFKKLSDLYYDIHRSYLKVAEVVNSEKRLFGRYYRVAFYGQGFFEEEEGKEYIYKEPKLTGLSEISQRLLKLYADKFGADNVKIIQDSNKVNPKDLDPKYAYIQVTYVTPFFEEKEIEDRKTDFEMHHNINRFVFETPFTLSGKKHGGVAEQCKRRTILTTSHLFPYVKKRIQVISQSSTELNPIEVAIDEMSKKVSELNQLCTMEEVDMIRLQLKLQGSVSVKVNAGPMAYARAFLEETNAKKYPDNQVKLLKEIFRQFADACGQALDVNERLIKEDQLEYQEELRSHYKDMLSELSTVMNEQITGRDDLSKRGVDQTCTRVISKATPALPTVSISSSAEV
inactive: [1] -0.23 | [2] -0.191 | [3] -0.03 | [4] 0.007 | [5] -0.094 | [6] -0.048 | [7] -0.034 | [8] -0.064 | [9] -0.028 | [10] -0.017 | [11] -0.151 | [12] 0.02 | [13] -0.001 | [14] -0.008 | [15] -0.084 | [16] -0.161 | [17] 0.008 | [18] 0.246 | [19] -0.045 | [20] 0.022

DENND4A isoform 2 (UniProt Q7Z401)
inactive: [1] 0.023 | [2] -0.021 | [3] -0.015 | [4] 0.007 | [5] -0.045 | [6] 0.002 | [7] -0.041 | [8] 0.002 | [9] 0.012 | [10] 0.017 | [11] 0 | [12] -0.089 | [13] 0.018 | [14] -0.028 | [15] 0.017 | [16] 0.006 | [17] 0.026 | [18] 0.029 | [19] 0.023 | [20] -0.009

CSDE1 isoform 4 (UniProt O75534)
inactive: [1] -0.025 | [2] 0.009 | [3] -0.035 | [4] 0.001 | [5] -0.023 | [6] -0.021 | [7] -0.002 | [8] 0.016 | [9] -0.001 | [10] -0.017 | [11] -0.007 | [12] -0.003 | [13] 0.017 | [14] 0.03 | [15] 0.003 | [16] -0.013 | [17] 0.004 | [18] -0.022 | [19] 0.012 | [20] 0.009

DLD (UniProt P09622)
UniProt P09622, sequence (P09622 whole entry, looked up): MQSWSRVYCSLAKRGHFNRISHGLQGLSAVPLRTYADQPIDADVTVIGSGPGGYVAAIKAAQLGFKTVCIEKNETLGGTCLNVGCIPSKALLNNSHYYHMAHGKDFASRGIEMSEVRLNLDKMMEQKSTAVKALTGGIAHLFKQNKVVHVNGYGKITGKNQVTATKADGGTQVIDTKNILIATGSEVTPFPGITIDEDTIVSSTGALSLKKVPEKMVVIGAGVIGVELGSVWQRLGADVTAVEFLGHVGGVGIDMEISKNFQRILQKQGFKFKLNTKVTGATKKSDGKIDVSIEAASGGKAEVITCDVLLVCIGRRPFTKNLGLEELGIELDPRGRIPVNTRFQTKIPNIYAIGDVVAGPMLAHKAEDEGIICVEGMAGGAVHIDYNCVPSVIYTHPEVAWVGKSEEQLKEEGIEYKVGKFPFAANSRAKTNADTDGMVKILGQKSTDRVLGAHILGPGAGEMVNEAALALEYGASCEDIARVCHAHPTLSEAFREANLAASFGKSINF
inactive: [1] 0.014 | [2] 0 | [3] 0.022 | [4] -0.01 | [5] 0.025 | [6] 0.004 | [7] 0.007 | [8] 0.008 | [9] 0.006 | [10] 0.026 | [11] 0.003 | [12] 0.003 | [13] -0.006 | [14] -0.016 | [15] -0.013 | [16] -0.03 | [17] -0.006 | [18] 0.049 | [19] -0.007 | [20] 0.004

DOCK7 (UniProt Q96N67)
inactive: [1] 0.078 | [2] 0.009 | [3] -0.045 | [4] -0.041 | [5] -0.126 | [6] 0.014 | [7] -0.023 | [8] -0.003 | [9] 0.016 | [10] 0.024 | [11] -0.117 | [12] -0.009 | [13] 0.077 | [14] -0.054 | [15] 0.021 | [16] 0.03 | [17] -0.078 | [18] 0.009 | [19] 0.065 | [20] -0.028

DPM1 (UniProt O60762)
inactive: [1] -0.009 | [2] -0.039 | [3] -0.036 | [4] 0.056 | [5] -0.015 | [6] -0.007 | [7] 0.041 | [8] -0.022 | [9] -0.014 | [10] -0.008 | [11] -0.016 | [12] -0.018 | [13] -0.025 | [14] -0.027 | [15] -0.009 | [16] 0.033 | [17] 0.015 | [18] 0.006 | [19] 0.014 | [20] 0.023

CHURC1 isoform 2 (UniProt Q8WUH1)
inactive: [1] 0.05 | [2] -0.13 | [3] -0.021 | [4] -0.003 | [5] 0.015 | [6] 0.079 | [7] 0.002 | [8] -0.017 | [9] 0.058 | [10] -0.002 | [11] 0.055 | [12] 0.05 | [13] 0.027 | [14] -0.077 | [15] 0.07 | [16] -0.065 | [17] 0.057 | [18] 0.085 | [19] -0.102 | [20] 0.004

DOK1 (UniProt Q99704)
inactive: [1] -0.024 | [2] 0.051 | [3] 0.023 | [4] 0.015 | [5] 0.002 | [6] -0.041 | [7] -0.02 | [8] 0.021 | [9] 0.06 | [10] 0.021 | [11] 0.023 | [12] 0.01 | [13] 0.017 | [14] 0.014 | [15] -0.029 | [16] 0.137 | [17] 0.018 | [18] 0.017 | [19] 0.014 | [20] -0.135

CNST (UniProt Q6PJW8)
inactive: [1] 0.044 | [2] -0.013 | [3] 0.05 | [4] 0.01 | [5] -0.004 | [6] 0.007 | [7] -0.054 | [8] -0.022 | [9] 0.036 | [10] 0.023 | [11] 0 | [12] 0.006 | [13] 0.031 | [14] 0.022 | [15] 0.012 | [16] 0.176 | [17] -0.01 | [18] -0.035 | [19] 0.006 | [20] -0.002

DMAC2L (UniProt Q99766)
inactive: [1] -0.057 | [2] 0.033 | [3] -0.017 | [4] 0.008 | [5] -0.074 | [6] 0.015 | [7] -0.066 | [8] -0.068 | [9] 0.027 | [10] -0.005 | [11] 0.046 | [12] -0.046 | [13] 0.037 | [14] -0.017 | [15] 0.017 | [16] 0.005 | [17] -0.018 | [18] 0.008 | [19] -0.043 | [20] -0.019

DICER1 (UniProt Q9UPY3)
UniProt Q9UPY3, sequence (Q9UPY3 whole entry, looked up): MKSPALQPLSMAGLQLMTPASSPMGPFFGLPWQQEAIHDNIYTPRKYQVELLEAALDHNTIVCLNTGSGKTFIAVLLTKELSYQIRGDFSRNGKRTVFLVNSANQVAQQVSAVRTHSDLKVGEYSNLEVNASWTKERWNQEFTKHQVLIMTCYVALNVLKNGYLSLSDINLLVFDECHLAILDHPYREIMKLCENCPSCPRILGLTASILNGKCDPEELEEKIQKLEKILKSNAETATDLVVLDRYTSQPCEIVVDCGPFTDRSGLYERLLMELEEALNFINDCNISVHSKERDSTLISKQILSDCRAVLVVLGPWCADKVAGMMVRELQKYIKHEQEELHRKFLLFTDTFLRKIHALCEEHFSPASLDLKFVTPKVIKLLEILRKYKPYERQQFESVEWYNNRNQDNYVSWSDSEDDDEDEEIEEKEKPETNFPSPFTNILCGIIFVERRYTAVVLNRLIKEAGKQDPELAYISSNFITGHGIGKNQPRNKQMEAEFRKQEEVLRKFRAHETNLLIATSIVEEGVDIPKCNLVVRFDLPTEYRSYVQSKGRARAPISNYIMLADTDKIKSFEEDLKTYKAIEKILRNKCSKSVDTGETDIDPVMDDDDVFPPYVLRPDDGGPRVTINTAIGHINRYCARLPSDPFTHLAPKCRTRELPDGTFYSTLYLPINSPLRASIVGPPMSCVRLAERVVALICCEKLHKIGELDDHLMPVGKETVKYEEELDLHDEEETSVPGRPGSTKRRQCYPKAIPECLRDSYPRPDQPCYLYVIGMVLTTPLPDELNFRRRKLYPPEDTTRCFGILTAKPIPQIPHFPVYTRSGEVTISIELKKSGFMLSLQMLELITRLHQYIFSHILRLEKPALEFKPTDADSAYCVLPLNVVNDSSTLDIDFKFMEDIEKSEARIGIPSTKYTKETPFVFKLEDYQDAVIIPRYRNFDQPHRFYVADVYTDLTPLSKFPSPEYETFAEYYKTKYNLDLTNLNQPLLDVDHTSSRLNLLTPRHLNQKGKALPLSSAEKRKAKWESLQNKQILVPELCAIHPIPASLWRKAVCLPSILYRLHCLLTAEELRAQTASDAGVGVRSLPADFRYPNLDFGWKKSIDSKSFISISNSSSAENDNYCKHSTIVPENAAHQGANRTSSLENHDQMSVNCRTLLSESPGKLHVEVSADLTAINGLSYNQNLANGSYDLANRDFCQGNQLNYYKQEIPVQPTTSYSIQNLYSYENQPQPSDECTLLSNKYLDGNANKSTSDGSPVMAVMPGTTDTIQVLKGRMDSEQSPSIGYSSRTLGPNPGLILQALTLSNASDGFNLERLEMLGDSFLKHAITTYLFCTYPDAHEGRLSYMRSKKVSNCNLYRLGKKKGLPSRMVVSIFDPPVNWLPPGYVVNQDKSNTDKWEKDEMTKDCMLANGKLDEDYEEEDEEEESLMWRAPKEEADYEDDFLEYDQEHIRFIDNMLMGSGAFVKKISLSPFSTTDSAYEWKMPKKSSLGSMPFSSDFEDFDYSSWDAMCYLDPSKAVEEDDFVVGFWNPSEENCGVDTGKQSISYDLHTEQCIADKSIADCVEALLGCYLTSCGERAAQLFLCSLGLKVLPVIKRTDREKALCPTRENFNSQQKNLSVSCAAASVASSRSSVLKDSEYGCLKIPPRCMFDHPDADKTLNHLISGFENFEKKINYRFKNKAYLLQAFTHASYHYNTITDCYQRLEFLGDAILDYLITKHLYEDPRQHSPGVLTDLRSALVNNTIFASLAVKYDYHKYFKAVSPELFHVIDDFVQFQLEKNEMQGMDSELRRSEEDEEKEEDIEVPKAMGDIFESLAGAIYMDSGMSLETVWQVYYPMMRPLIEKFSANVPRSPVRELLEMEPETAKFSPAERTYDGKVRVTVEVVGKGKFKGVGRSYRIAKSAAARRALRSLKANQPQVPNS
inactive: [1] 0.013 | [2] -0.088 | [3] -0.056 | [4] -0.023 | [5] -0.027 | [6] 0.03 | [7] -0.025 | [8] -0.064 | [9] -0.042 | [10] -0.016 | [11] -0.011 | [12] 0.037 | [13] 0.019 | [14] -0.055 | [15] 0.012 | [16] 0.044 | [17] 0.003 | [18] 0.018 | [19] 0.013 | [20] 0

COG4 (UniProt Q9H9E3)
inactive: [1] 0.029 | [2] -0.015 | [3] -0.05 | [4] -0.015 | [5] -0.018 | [6] 0.008 | [7] -0.057 | [8] 0.011 | [9] 0.039 | [10] 0.009 | [11] 0.014 | [12] 0.005 | [13] -0.007 | [14] -0.042 | [15] -0.029 | [16] 0 | [17] -0.001 | [18] -0.049 | [19] -0.033 | [20] 0

COMT (UniProt P21964)
inactive: [1] 0.031 | [2] -0.03 | [3] -0.01 | [4] 0.011 | [5] -0.029 | [6] 0.001 | [7] 0.043 | [8] -0.024 | [9] -0.033 | [10] 0.019 | [11] 0.01 | [12] 0.019 | [13] 0.01 | [14] 0.016 | [15] 0.009 | [16] -0.045 | [17] 0.002 | [18] 0.031 | [19] 0.019 | [20] 0.01

CNDP2 (UniProt Q96KP4)
UniProt Q96KP4, sequence (Q96KP4 whole entry, looked up): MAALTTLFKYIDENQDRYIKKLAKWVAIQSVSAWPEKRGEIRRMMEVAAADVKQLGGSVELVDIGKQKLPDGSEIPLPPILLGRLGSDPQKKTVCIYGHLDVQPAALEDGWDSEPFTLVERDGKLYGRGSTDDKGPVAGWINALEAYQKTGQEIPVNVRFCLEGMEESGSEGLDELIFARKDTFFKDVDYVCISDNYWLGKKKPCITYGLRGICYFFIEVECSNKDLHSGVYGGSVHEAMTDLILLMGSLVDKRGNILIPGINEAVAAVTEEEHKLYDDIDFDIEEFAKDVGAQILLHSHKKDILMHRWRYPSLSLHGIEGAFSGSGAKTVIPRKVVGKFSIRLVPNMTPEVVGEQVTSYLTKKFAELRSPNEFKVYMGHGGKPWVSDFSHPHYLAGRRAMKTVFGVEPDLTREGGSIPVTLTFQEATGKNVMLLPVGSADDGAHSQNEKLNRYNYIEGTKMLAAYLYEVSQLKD
inactive: [1] -0.016 | [2] 0.004 | [3] 0.02 | [4] -0.038 | [5] -0.009 | [6] -0.022 | [7] 0.007 | [8] 0.039 | [9] 0.041 | [10] 0.051 | [11] 0.013 | [12] -0.027 | [13] 0.024 | [14] -0.049 | [15] -0.011 | [16] -0.005 | [17] -0.02 | [18] 0.023 | [19] 0 | [20] -0.035
